Experimental data: PubChem BioAssay (Tox21)
Records with an inconclusive call do not appear. Entries that show only a call come without a potency. The source made the active and inactive calls. Calls follow the shape of the dose curve; as a rule, active = well fitted activation curve with a large enough effect in the signal ratio in the repeat runs (not every such curve was filed as active); inconclusive = weak or mixed curves; inactive = flat fitted curve, though single readings scatter; the % refers to the signal ratio.

Assay: p53 small molecule agonists, cell-based qHTS assay (AID 1963582)
Conditions: HCT-116 p53RE-bla reporter, beta-lactamase FRET ratio, 16 h; series mostly up to 66 µM
Source text: National Center for Advancing Translational Sciences [NCATS]
Division of Preclinical Innovation [DPI]
U.S. Environmental Protection Agency [EPA]
National Institutes of Environmental Health Sciences [NIEHS]
National Toxicology Program [NTP]
U.S. Food and Drug Administration [FDA]
p53, a tumor suppressor protein, is activated following cellular insult, including DNA damage and other cellular stresses. The activation of p53 regulates cell fate by inducing DNA repair, cell cycle arrest, apoptosis, or cellular senescence. The activation of p53, therefore, is a good indicator of DNA damage and other cellular stresses. […] The activation of the reporter gene under culture conditions can be detected by fluorescence intensity. This cell line was used to screen the Tox21 10K compound library in a 1536-well plate format and to identify agonists that activate the p53 signaling pathway.
Tox21 Assay Protocol Summary:
The p53RE-bla cells were dispensed at 4,000 cells/5 ul/well in 1536-well black wall/clear bottom plates using a Multidrop dispenser. After the assay plates were incubated at a 37 C/5% CO2 incubator for 5 hours, 23 nL of compounds dissolved in DMSO, positive controls or DMSO only was transferred to the assay plate by a pin tool. The plates were incubated at 37 C for 16 hours. After 1 uL of LiveBLAzerTM B/G FRET substrate was added using a Flying Reagent Dispenser, the plates were incubated at room temperature for 2 hours, and fluorescence intensity was measured by an Envision plate reader.
Potency is read from the fitted curve at half-maximal effect.

Structure (SMILES)	Potency	activation
O=C1CCCCCCCCCCOCCCCO1	inactive	–
N[C@H]1C(O)O[C@H](CO)[C@H](O)[C@@H]1O (stereo not given in full)	inactive	–
COc1cc2c(cc1OC)-c1cc3ccc(OC)c(OC)c3c[n+]1CC2	inactive	–
N=C1N=C(N)c2ccccc21	36.3 µM (active)	–
Clc1cccnc1	inactive	–
O=C(NCC1CN(c2ccc(N3CCOCC3=O)cc2)C(=O)O1)c1ccc(Cl)s1 (stereo not given)	inactive	–
Nc1ccccc1S(=O)(=O)c1ccccc1	inactive	–
N#Cc1c(F)cccc1F	inactive	–
C[C@H]1C[C@H]2[C@@H]3CCC4=CC(=O)C=C[C@]4(C)[C@@]3(F)[C@@H](O)C[C@]2(C)[C@@]1(O)C(=O)COP(=O)(O)O	inactive	–
CCCC1CCC(=O)O1 (stereo not given)	inactive	–
C=C(C)CCCC(C)CCO (stereo not given)	inactive	–
CC(C)(C)c1cc(CCC(=O)OCCSCCOC(=O)CCc2cc(C(C)(C)C)c(O)c(C(C)(C)C)c2)cc(C(C)(C)C)c1O	inactive	–
Cc1cc(O)c2c(c1)C(=O)c1cccc(O)c1C2=O	inactive	–
CC1=CC(=O)CC(C)(C)C1(O)/C=C/C(C)=C\C(=O)O (stereo not given)	inactive	–
C=CC(=C)CC/C=C(\C)CCC=C(C)C	–	-2.41% [at 13.5 µM] (inactive)
CCCCCCCCCCCCCCCCCCN(C)C	inactive	–
CC(=O)OC(C)=O	inactive	–
C[Si]1(C)N[Si](C)(C)N[Si](C)(C)N1	inactive	–
CC(NC(CCc1ccccc1)C(=O)O)C(=O)N1C(=O)N(C)CC1C(=O)O (stereo not given)	inactive	–
Cc1ccsc1/C=C/C1=NCCCN1C	inactive	–

Structure (SMILES)	Potency	activation
CC(=O)c1ccc(C(C)=O)cc1	inactive	–
CCCCCCCCCCCBr	inactive	–
CC1(C)S[C@@H]2[C@H](N=CN3CCCCCC3)C(=O)N2[C@H]1C(=O)O	inactive	–
CCCCOC(=O)C(C)Oc1ccc(Oc2ccc(C(F)(F)F)cn2)cc1 (stereo not given)	inactive	–
CCCc1ncc(C(=O)O)s1	inactive	–
CO[C@@]1(NC(=O)CSCC#N)C(=O)N2C(C(=O)O)=C(CSc3nnnn3C)CS[C@@H]21	inactive	–
C=CCSCC1Nc2cc(Cl)c(S(N)(=O)=O)cc2S(=O)(=O)N1 (stereo not given)	inactive	–
NC(=O)c1ncn([C@@H]2O[C@H](CO)[C@@H](O)[C@H]2O)c1N	inactive	–
Nc1nc2c(ncn2COC(CO)CO)c(=O)[nH]1	inactive	–
Clc1nnc(Cl)c2ccccc12	inactive	–
O=C1c2ccccc2C(=O)N1CCl	inactive	–
CCCCC/C=C/CC(=O)OC	inactive	–
CC(C)COC(=O)COc1cc(Cl)c(Cl)cc1Cl	inactive	–
CC/C=C\CCOC(C)=O	inactive	–
CC(C)(C)N	inactive	–
Cc1c(Cn2ccnc2)c2ccccc2n1CCC(=O)O	inactive	–
CCN(CC)CCOc1ccccc1C(=O)CCc1ccccc1	inactive	–
CC1(C)Cc2cccc(N)c2O1	inactive	–
Cc1ccccc1C#N	inactive	–
COc1ccc(-c2coc3cc(O)ccc3c2=O)cc1	inactive	–
